# Assay results reported in PubChem BioAssay.
# Results filed as inconclusive are left out. Calls of active or inactive are those of the source. Unless noted, cut-off not given; nearly all actives show AC50 up to about 26 µM.
# Legend:
# [1] = viability loss in pontine glioma line – cell-based, SU-DIPG-XVII, MIPE5.0, CellTiter-Glo, qHTS, dose response (AID 1347060); conditions: CellTiter-Glo ATP luminescence;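 on AC50: cells exposed to compound for 48 hours before viability readout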
# [2] = viability loss in pontine glioma line – cell-based, SU-DIPG-XIII, MIPE4.0, CellTiter-Glo, qHTS, dose response (AID 1347061; cut-off not given, nearly all actives have AC50 up to about 37 µM;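 further: cells exposed to compound for 48 hours before readout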); conditions: CellTiter-Glo ATP luminescence
# [3] = viability loss in pontine glioma line – cell-based, SU-DIPG-XIII, MIPE5.0, CellTiter-Glo, qHTS, dose response (AID 1347064; cut-off not given, nearly all actives have AC50 up to about 23 µM;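 on AC50: cells exposed to compound for 48 hours before the viability read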); conditions: CellTiter-Glo ATP luminescence
# [4] = growth inhibition of DIPG cells – cell-based, MIPE4.0 library, CellTiter-Glo luminescence, qHTS (AID 1347066; cut-off not given, nearly all actives have AC50 up to about 30 µM;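 further: cells exposed to compound for 48 hours before readout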); conditions: SU-DIPG-VI viability, CellTiter-Glo ATP luminescence
# [5] = JHH-DIPG-1 glioma cell viability, MIPE5.0 library, CellTiter-Glo luminescence, qHTS (AID 1347067); conditions: JHH-DIPG-1 glioma viability, CellTiter-Glo ATP luminescence;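 further: cells exposed to compound for 48 hours before readout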
# [6] = viability loss in pontine glioma line – cell-based, SU-DIPG-IV, MIPE4.0, CellTiter-Glo, qHTS, dose response (AID 1347063; cut-off not given, nearly all actives have AC50 up to about 30 µM;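 further: compound exposure lasted 48 hours before the viability readout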); conditions: CellTiter-Glo ATP luminescence
# [7] = viability loss in pontine glioma line – cell-based, SU-DIPG-XXV, MIPE5.0, CellTiter-Glo, qHTS, dose response (AID 1347065); conditions: CellTiter-Glo ATP luminescence;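 further: cells exposed to compound for 48 hours before ATP readout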
# [8] = growth inhibition of DIPG cells – cell-based, MIPE5.0 library, qHTS (AID 1347068; cut-off not given, nearly all actives have IC50 up to about 30 µM;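 on IC50: cells exposed to compound for 48 hours before viability readout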); conditions: SU-DIPG-XXV viability
# [9] = compounds altering HSF1 focus formation in cells – imaging, Selleck Cancer Library (AID 1347162; in the data active means plate-normalised HSF1 focus index below about 0.46); conditions: human cells, HSF1 nuclear foci imaging, at 10 µM; SSMD: measured here: HSF1 foci SSMD mean; cell count: measured here: cell number; plate-normalised HSF1 focus index: stronger effect = lower value
# [10] = viability loss with induced miR-34 in A549 – imaging, A549 dox-inducible miR-34, nuclei and caspase counts, primary screen (AID 1347080;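 active means compounds whose cell count with miR-34 switched on is under 0.7 times the count with it off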); conditions: A549 miR-34 inducible, Hoechst nuclei count, 48 h
# [11] = MELAS cybrid and Rieske KO viability enhancers – cell-based, MELAS cybrids, Rieske KO mouse fibroblasts, CellTiter-Glo, primary screen (AID 1508586;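 active means mean z-score across replicates of 1.96 or higher in either the MELAS or the Rieske mutant cell line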;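 further: z relative to plate mean and SD of compound and empty wells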); conditions: low glucose
structure (smiles),measurement,setting,value
CN[C@@H](C)C(=O)N[C@H]1CCCC[C@H]2CC[C@@H](C(=O)N[C@@H](c3ccccc3)c3cn(CCCCc4ccc(CCCCn5cc([C@@H](NC(=O)[C@@H]6CC[C@@H]7CCCC[C@H](NC(=O)[C@H](C)NC)C(=O)N76)c6ccccc6)nn5)cc4)nn3)N2C1=O,outcome,[1],inactive
same,outcome,[2],inactive
same,outcome,[3],inactive
same,outcome,[4],inactive
same,outcome,[5],inactive
CCC(=O)NC[C@H](Cc1ccc(OCCc2nc(-c3ccccc3)oc2C)cc1)N/C(C)=C\C(=O)c1ccc(C(F)(F)F)cc1,AC50,[1],16.6 µM (active)
same,outcome,[2],inactive
same,AC50,[6],8.33 µM (active)
same,AC50,[7],13.2 µM (active)
same,outcome,[4],inactive
same,outcome,[8],inactive
N#CC(c1ccnc(NCCc2cccnc2)n1)c1nc2ccccc2s1 (centres undefined),AC50,[1],11.8 µM (active)
same,outcome,[2],inactive
same,AC50,[6],13.2 µM (active)
same,AC50,[7],11.8 µM (active)
same,AC50,[5],18.6 µM (active)
same,outcome,[8],inactive
COc1cc2ncnc(Nc3cccc(Br)c3)c2cc1OC,AC50,[1],2.09 µM (active)
same,outcome,[2],inactive
same,AC50,[3],14.8 µM (active)
same,AC50,[7],16.6 µM (active)
same,AC50,[5],20.9 µM (active)
same,SSMD,[9],2.47
same,cell count,[9],7590
same,plate-normalised HSF1 focus index,[9],1.15 (inactive)
Cc1c[nH]c(/C=C2\C(=O)Nc3ccccc32)c1CCC(=O)O,AC50,[1],14.8 µM (active)
same,AC50,[2],5.9 µM (active)
same,AC50,[7],10.5 µM (active)
same,outcome,[4],inactive
same,AC50,[5],16.6 µM (active)
NC1=N[C@@]2(c3cc(NC(=O)c4ccc(F)cn4)ccc3F)COC[C@H]2CS1,outcome,[1],inactive
same,outcome,[2],inactive
same,outcome,[7],inactive
same,outcome,[4],inactive
same,outcome,[5],inactive
same,outcome,[8],inactive
NC(=O)c1c(OCc2c(F)cc(Br)cc2F)nsc1NC(=O)NCCCCN1CCCC1,AC50,[1],4.68 µM (active)
same,AC50,[2],6.62 µM (active)
same,AC50,[3],3.32 µM (active)
same,AC50,[7],3.32 µM (active)
same,AC50,[5],18.6 µM (active)
same,IC50,[8],23.5 µM (active)
Cc1nc(C(=O)NCC(=O)O)c(O)c2ccc(Oc3ccccc3)cc12,outcome,[1],inactive
same,outcome,[2],inactive
same,outcome,[3],inactive
same,outcome,[7],inactive
same,outcome,[4],inactive
same,outcome,[5],inactive
same,outcome,[8],inactive
same,fold change,"[10]; stronger effect = lower value, cell number ratio, induced over uninduced",0.947 (inactive)
same,fold change,[10]; measured here: relative caspase fold change +Dox/-Dox,0.804
same,cell count,"[10]; measured here: total cells with miR-34 induction, stronger effect = lower value",6810
same,cell count,[10]; measured here: total cells without miR-34 induction,7190
same,z-score,"[11]; MELAS cybrid survival, CellTiter-Glo 48 h, stronger effect = higher value",-0.0779 (inactive)
same,z-score,"[11]; Rieske KO mouse fibroblast survival, CellTiter-Glo 72 h",0.278
CCc1cc(-c2n[nH]c(C)c2-c2ccc3c(c2)OCCO3)c(O)cc1O,AC50,[1],18.6 µM (active)
same,AC50,[2],7.43 µM (active)
same,AC50,[6],2.64 µM (active)
same,AC50,[7],16.6 µM (active)
same,AC50,[5],20.9 µM (active)
same,IC50,[8],20.9 µM (active)
same,SSMD,[9],1.15
same,cell count,[9],5920
same,plate-normalised HSF1 focus index,[9],1.07 (inactive)
